# JMJD2A Tudor inh: inhibitors of human JMJD2A Tudor domain; Potency, µM (top dose mostly 114 µM), for the others: at the highest dose activity change, negative = inhibition, most hits filed as inhibitors; O75164; 4.4% of 390,000 active; AID 504339; AlphaScreen JMJD2A-Tudor / H3K4me3 peptide binding; note: % is set by controls: 0 for no effect and ±100 for the full control effect; nearly all actives have a fitted effect of over 50% in size
# HP1b chromo inh: inhibitors of HP1-beta chromodomain binding to methylated histone tails; 0.56% of 390,000 active; P83916; AlphaScreen HP1-beta / biotin-H3K9me3 peptide binding; Potency, µM (highest dose often 114 µM), for inactives: at the highest dose activity change, negative = inhibition, actives largely listed as inhibitors; note: nearly all actives have a fitted effect of over 70% in size
# Target sequence (P83916 whole entry, looked up): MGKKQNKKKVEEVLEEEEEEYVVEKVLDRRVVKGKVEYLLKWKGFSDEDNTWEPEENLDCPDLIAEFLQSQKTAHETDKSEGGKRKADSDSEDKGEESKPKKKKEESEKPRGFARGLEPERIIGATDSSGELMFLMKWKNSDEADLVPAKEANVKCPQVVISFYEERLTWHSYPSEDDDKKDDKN
#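 HP1-beta protein (50 nM final) preincubated 30 min at room temperature with biotinylated H3(1-18)K9me3 peptide (50 nM) in PBS pH 7.4, 0.01% Tween-20, then compound added for 30 min. AlphaScreen streptavidin donor/nickel chelate acceptor beads (10 ug/mL final), 30 min dark, luminescence read.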
# Sfp PPTase inh: blocks B. subtilis Sfp PPTase activity. Biochemical Sfp PPTase activity, qHTS. AID 1490. 3.5% of 310,000 active. Potency, µM, for the others: largest response in the series, negative = inhibition, most hits filed as inhibitors. Q9F4F7;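 note: the enzyme is Sfp with the accession as filed and its product quenches rhodamine fluorescence; 0% = enzyme reaction without inhibitor and -100% = no enzyme wells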
#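 Fluorescence-quenching assay: 15 nM Sfp-PPTase preincubated 15 min at room temperature with compound, then 5 uM rhodamine-CoA and 12.5 uM BHQ-2-labelled YbbR peptide added. Fluorescence (ex 525/em 598 nm) read at start and after 30 min; difference gives rate.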
# BAZ2B block: blocks human BAZ2B; 4.4% of 360,000 active; Potency, µM (top dose mostly 114 µM), for the others: at the top dose activity change, negative = inhibition, actives largely listed as inhibitors; Q9UIF8; AlphaScreen BAZ2B-H3K14Ac peptide displacement; note: % is set by controls: 0 for no effect and ±100 for the full control effect; nearly all actives have a fitted effect of over 60% in size
#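 AlphaScreen luminescence quantifies BAZ2B engagement of H3K14Ac peptide; the protein and biotinylated peptide are both at 50 nM final, buffer PBS pH 7.4 with 0.01% Tween-20, all steps at room temperature.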
# PLK1 PBD block: blocks phosphopeptide binding to human PLK1 polo-box domain; P53350; Plk1 PBD binding of FITC phosphopeptide, fluorescence polarization; Potency, µM, inactives show max response, negative = inhibition, most hits filed as inhibitors; 2.8% of 360,000 active; note: series mostly up to about 57 µM; % is set by controls: 0 for no effect and ±100 for the full control effect; nearly all actives have a fitted effect of over 65% in size
# G9a block: inhibitors of human histone lysine methyltransferase G9a | Q96KQ7 | G9a H3K9 monomethylation, AlphaScreen, 2 h | Potency, µM (doses to about 102 µM), without a hit: at the highest dose activity, negative = inhibition, usual class: inhibitors | 8.8% of 350,000 active | AID 504332; note: % is set by controls: 0 for no effect and ±100 for the full control effect; nearly all actives have a fitted effect of over 75% in size
# Target sequence (Q96KQ7 913-1193 limits assumed): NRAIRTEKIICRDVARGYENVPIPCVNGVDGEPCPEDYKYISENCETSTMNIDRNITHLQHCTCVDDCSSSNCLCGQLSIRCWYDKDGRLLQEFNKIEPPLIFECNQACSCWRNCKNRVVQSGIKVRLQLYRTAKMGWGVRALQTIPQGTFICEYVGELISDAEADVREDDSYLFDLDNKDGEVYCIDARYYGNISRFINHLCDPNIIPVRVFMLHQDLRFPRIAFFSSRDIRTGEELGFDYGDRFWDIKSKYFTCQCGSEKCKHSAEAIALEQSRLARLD
#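 AlphaScreen read-out: biotin-H3K9 peptide (500 nM) methylation by 20 nM enzyme with 20 uM SAM, 2 h at room temperature after 15 min compound preincubation; anti-monomethyl H3K9 antibody plus donor/acceptor beads, 10 min dark.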
# Active calls of the source: *; ? = inconclusive; nt = not tested or not shown; [ ] = another dose, or the depositor's remark. The list is not random: actives were taken first. Their share in the collection is about 12%. Calls come from the whole dose curve; as a rule, active = well fitted curve in the direction sought with a large enough effect; inconclusive = small, poorly fitted or top-dose-only effect, or another doubt; inactive = no such curve, though single readings can be large; an effect the other way counts as inactive or inconclusive. Potency is the fitted concentration of half-maximal effect.
SMILES,JMJD2A Tudor inh,HP1b chromo inh,Sfp PPTase inh,BAZ2B block,PLK1 PBD block,G9a block
COC(=O)c1ccccc1NC(=O)CN(c1ccccc1)S(=O)(=O)N(C)C,5%,30%,nt,nt,-2%,nt
O=C(CN1c2ccc(Br)cc2-c2ccccc2S1(=O)=O)N1CCCCC1,-15%,27%,nt,-19%,nt,-22%[59 µM]
Cc1cc(NN)nc(Cc2ccccc2)n1,-3%,23%,50µM*,-32%,-1%,18%
COc1cc(/C=C2\SC(c3ccc(C)cc3)=NC2=O)cc(OC)c1OC,56µM*,?,?,-8%,20%,1µM*
COc1cc(C2NC(=O)N(C)C3=C2C(=O)CCC3)cc(OC)c1OC (configuration not stated),-12%,25%,6%,9%,-8%,-9%
CN(C)c1ccc(/C=N/c2cc(-c3ccccc3)nn2-c2ccccc2)cc1,?,-23%,4%,10µM*,2%,?
CCCCc1c(CCC)c(=N)c2ccccc2n1C,89µM*,35%,2%,-4%[57.1 µM],0%,11%[59 µM]
Cc1ccccc1NC(=O)CSc1ccsc1[N+](=O)[O-],25µM*,?,-10%,40µM*,?,?
COc1ccc(NC2=Nc3cccc4cccc2c34)cc1OC,?,-18%,-18%,-39%[57.1 µM],2%,?
O=C1C=C(Nc2ccccc2)C(=O)c2ccccc21,?,?,-16%,7.9µM*,1%,14µM*
COc1cc(C(Nc2ccc3c(c2)OCO3)C(=O)NC2CCCCC2)cc(OC)c1OC (configuration not stated),?,-31%,13µM*,40µM*,-13%,2.8µM*
COc1cccc(C2CC(=O)Nc3c2ccc(C)c3C)c1OC (configuration not stated),-7%,21%,nt,-13%,nt,2%[59 µM]
CC(C)N(C(=O)[C@H]1C[C@H](CC(=O)NC(C)(C)C)C(=O)N2CCc3c([nH]c4cc(-c5ccco5)ccc34)[C@]12C)C(C)C,50µM*,?,nt,nt,21µM*,nt
O=C(Nc1ccccc1Cl)C1CCN(c2nc3ccccc3nc2C(F)(F)F)CC1,-6%,21%,nt,1%,nt,2%[59 µM]
CC(C)=CCC/C(C)=C/CNC(=O)CC1C[C@H](C(=O)N2CCOCC2)[C@@]2(C)c3[nH]c4ccccc4c3CCN2C1=O (some centres not stated),?,1%,nt,nt,-13%,nt
O=C(NCCN1CCN(c2cccc(Cl)c2)CC1)c1ccc(CSc2nc3ccncc3[nH]2)cc1,45µM*,-17%,5%,?,-5%,50µM*
NC(=S)Nc1nc2ccccc2[nH]c1=O,nt,nt,?,?,nt,7.9µM*
C=CCSc1nc2ccccc2n1C(=O)/C=C/c1cc(OC)c(OC)c(OC)c1,-17%,20%,-15%,-2%,-12%,-9%
CCOC(=O)C1=NOC(CNC(=O)c2ccccc2Cl)C1 (configuration not stated),-11%,33%,22%,-9%,-2%,20%
CCn1c(-c2ccccn2)nc2cc(S(=O)(=O)N(C)C)ccc21,-13%,8%,3%,14%,-3%,50µM*
c1coc(C2Nc3cccc4cccc(c34)N2)c1,nt,nt,3.2µM*,?,nt,?
O=C(NCc1ccncc1)c1ccccc1Nc1ccc(SC(F)F)cc1,-31%,14%,-1%,-33%,1%,45µM*
Cc1cc(=O)c2c(O)cc(O)c(C)c2o1,nt,nt,-12%,nt,nt,-16%[2.33 µM]
COc1cccc(/C=C2\SC(N3CCCC(C)C3)=NC2=O)c1OC (configuration not stated),-7%,21%,-10%,-17%,?,71µM*
COc1ccc(C)cc1NC(=O)CN1CCN(c2ccccc2F)CC1,-12%,21%,-3%,9%,-5%,-30%[12.7 µM]
SMILES,JMJD2A Tudor inh,HP1b chromo inh,Sfp PPTase inh,BAZ2B block,PLK1 PBD block,G9a block
CCCCC(CC)CNC(=O)CCCc1nnc2n(CCC)c(=O)c3sccc3n12 (configuration not stated),-6%,37%,nt,-1%,nt,2%[59 µM]
N#Cc1c(CSCC(=O)O)cc(=O)n2c1[nH]c1ccccc12,-16%,26%,-8%,-35%,2%,?
OCCCNc1nc(-c2ccccc2)nc2c1oc1ccccc12,-9%,1%,3%,?,-8%,50µM*
O=C1c2ccccc2C(=O)c2cc(S(=O)(=O)Nc3cccc4cccnc34)ccc21,?,nt,7%,nt,nt,nt
NS(=O)(=O)c1ccc(N=Nc2c(O)ccc3ccccc23)cc1,-28%,-12%,13%,?,5%,35µM*
Cn1cc(CN2CCC(C(=O)Nc3ccc(Oc4ccccc4F)cc3)CC2)cn1,-12%,19%,7%,-9%,-11%,22%
O=C(C[n+]1ccc(Cc2ccccc2)cc1)Nc1ccc([N+](=O)[O-])cc1Cl,-35%,45%,11%,-37%,-11%,-9%
COc1ccc(S(=O)(=O)Nc2cc3c(C(C)=O)c(C)oc3c3ccccc23)cc1,-21%[57.1 µM],-8%,45µM*,?,-27%,-2%[12.7 µM]
CCOC(=O)c1cccc(NC(=O)c2cc3cc4ccc(C)cc4nc3s2)c1,?,-13%,nt,-12%,nt,13µM*
CCOC(=O)c1ccc(NC(=O)c2nccnc2C(=O)O)cc1,40µM*,15%,-26%,?,-13%,28µM*
O=C(c1ccc(F)cc1)N1CCOCC1,3%,45%,5%,1%,5%,21%
O=C(NNc1ccc(Cl)cc1)c1c(F)cccc1Cl,-7%,32%,17%,-12%,-15%,45µM*
CN(CC(=O)Nc1ncn[nH]1)S(=O)(=O)c1ccc(Cl)cc1,?,30%,11%,50µM*,1%,89µM*
Cn1c2ccccc2c(=O)c2c(=O)n(-c3ccccc3)c(-c3ccc(C(C)(C)C)cc3)nc21,-31%,36%,-23%,-22%,-13%,-6%
CC(=O)OC[C@@H]1O[C@@H](O/N=C2/C[C@@H](O)[C@@H](O)[C@@H]3[C@@H]4C(=O)N([C@@H](C)c5ccccc5)C(=O)[C@H]4CC[C@@H]23)[C@H](OC(C)=O)[C@H](OC(C)=O)[C@@H]1OC(C)=O,nt,nt,10%,nt,nt,nt
CC(=O)N1CCN(CC(=O)Nc2cc([N+](=O)[O-])ccc2Cl)CC1,-20%,12%,-1%,3%,-2%,40µM*
COc1cc(OC)c(CN2CCc3c([nH]c4ccccc34)C2)cc1Br,?,-20%,3%,?,1%,?
